The full data set covers some 7,900 targets. This sample favours those with a hit. About 0.6% of all pairs of compound and target were hits.
compound: C1=CC(=CC=C1C2=NC3=C(N2)C=C(C=C3)C(=O)N)OC4=CC=C(C=C4)Cl; assay: log2 fold change, soluble protein after heating vs DMSO (PISA); higher = thermal stabilisation; K562 cells, 10 uM, 30 min; active = over 0.2 and 3.5 SD of the protein, either way, in both replicates (recomputed)
Procedure, shortened: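 Thermal stability values are relative to control samples and come from duplicates. They are expressed as log2 fold changes. For measurement, K562 cells (2×10^6 cells/mL) received 10 μM compound for 30 min, and aliquots were heated for 3 min over 48°C-58°C, pooled, and extracted at 4°C in PBS with 0.5% NP-40. Soluble protein, the supernatant after 21,000xg for 90 min, was quantified by TMTpro 16plex LC-MS/MS with equalised channel sums.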

Sequence of UniProt Q9UMR5 (Q9UMR5 whole entry, looked up): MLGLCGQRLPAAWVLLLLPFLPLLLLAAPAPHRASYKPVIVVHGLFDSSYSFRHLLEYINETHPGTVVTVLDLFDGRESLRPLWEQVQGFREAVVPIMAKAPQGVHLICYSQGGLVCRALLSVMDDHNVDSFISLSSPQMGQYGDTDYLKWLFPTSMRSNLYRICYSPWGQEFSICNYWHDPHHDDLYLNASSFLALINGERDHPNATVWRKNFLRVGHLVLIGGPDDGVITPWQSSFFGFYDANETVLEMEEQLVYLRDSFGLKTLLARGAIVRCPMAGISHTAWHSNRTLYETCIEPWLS
Sequence of UniProt P09884 (P09884 whole entry, looked up): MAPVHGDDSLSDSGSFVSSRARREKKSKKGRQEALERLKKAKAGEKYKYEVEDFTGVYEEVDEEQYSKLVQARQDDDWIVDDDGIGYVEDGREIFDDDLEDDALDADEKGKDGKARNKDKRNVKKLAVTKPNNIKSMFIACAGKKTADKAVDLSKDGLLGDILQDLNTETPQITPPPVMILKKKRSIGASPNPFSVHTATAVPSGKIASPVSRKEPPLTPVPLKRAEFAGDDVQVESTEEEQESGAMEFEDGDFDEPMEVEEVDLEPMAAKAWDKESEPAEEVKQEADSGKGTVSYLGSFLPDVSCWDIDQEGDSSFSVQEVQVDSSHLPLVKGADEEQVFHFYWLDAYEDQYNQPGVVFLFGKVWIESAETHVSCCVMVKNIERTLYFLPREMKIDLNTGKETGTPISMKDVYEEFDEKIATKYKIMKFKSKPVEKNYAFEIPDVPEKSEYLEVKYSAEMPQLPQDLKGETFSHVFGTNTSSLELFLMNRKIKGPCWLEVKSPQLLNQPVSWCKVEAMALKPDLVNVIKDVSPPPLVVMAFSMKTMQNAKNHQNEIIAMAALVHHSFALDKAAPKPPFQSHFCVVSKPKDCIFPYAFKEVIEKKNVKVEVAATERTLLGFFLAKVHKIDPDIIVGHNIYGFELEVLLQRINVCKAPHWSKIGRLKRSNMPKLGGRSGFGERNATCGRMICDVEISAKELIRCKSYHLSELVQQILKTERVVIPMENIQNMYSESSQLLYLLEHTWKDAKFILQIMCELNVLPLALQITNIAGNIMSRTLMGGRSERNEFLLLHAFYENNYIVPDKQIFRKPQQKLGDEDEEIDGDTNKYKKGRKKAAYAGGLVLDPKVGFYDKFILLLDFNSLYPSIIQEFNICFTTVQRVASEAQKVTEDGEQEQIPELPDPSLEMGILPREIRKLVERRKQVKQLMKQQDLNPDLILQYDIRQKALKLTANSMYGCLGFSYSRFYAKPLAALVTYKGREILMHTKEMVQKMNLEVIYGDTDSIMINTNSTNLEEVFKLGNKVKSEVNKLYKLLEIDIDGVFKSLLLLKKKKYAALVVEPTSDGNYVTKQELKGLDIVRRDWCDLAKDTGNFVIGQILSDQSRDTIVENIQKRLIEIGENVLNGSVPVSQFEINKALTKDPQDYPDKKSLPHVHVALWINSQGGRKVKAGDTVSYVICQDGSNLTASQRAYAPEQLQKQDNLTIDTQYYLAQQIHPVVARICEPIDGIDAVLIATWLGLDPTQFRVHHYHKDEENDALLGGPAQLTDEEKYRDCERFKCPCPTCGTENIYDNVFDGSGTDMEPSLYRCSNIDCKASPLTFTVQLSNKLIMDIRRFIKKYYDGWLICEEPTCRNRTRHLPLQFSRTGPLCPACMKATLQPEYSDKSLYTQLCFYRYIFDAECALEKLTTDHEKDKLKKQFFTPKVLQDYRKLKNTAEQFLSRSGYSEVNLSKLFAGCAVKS
Sequence of UniProt P28340 (P28340 whole entry, looked up): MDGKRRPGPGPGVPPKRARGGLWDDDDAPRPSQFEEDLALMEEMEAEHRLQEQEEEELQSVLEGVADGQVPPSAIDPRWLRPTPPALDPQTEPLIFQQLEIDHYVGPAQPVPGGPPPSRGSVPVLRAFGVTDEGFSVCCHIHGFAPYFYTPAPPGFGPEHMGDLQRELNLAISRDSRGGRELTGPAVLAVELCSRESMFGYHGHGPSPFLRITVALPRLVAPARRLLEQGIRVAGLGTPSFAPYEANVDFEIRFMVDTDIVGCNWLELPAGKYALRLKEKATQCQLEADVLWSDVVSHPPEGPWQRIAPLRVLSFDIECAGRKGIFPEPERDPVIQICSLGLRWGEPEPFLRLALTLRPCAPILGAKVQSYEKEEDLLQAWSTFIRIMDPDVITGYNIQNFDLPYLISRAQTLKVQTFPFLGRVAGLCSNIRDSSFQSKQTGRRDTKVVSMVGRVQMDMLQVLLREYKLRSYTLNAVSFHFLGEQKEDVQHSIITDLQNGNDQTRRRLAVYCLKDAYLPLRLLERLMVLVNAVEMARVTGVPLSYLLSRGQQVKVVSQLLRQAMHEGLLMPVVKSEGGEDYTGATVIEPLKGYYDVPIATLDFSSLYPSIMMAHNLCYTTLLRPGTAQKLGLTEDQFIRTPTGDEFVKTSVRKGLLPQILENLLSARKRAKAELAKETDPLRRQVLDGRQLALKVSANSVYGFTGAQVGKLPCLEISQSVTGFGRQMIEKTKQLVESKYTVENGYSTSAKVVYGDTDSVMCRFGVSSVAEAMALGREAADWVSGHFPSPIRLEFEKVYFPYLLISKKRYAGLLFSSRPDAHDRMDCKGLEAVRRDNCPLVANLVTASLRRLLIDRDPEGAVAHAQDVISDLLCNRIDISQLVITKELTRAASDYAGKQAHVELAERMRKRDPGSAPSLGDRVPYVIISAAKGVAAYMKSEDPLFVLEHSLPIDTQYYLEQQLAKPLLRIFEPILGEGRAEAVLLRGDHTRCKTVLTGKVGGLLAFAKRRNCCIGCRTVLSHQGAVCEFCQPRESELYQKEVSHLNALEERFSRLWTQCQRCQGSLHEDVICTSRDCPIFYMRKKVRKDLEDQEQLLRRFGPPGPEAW
Sequence of UniProt Q16401 (Q16401 whole entry, looked up): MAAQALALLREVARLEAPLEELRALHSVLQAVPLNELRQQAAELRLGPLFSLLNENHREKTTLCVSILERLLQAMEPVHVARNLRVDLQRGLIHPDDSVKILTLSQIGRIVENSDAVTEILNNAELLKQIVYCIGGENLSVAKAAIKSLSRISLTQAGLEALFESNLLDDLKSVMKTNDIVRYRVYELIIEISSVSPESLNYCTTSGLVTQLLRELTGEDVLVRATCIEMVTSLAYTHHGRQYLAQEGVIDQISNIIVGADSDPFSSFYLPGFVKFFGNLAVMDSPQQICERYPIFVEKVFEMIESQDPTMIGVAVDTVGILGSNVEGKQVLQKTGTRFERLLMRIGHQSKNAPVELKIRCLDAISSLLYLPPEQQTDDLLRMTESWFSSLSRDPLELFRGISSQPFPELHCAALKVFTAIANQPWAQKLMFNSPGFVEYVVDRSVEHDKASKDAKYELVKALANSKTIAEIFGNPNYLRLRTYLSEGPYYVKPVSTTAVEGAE
Sequence of UniProt O95394 (O95394 whole entry, looked up): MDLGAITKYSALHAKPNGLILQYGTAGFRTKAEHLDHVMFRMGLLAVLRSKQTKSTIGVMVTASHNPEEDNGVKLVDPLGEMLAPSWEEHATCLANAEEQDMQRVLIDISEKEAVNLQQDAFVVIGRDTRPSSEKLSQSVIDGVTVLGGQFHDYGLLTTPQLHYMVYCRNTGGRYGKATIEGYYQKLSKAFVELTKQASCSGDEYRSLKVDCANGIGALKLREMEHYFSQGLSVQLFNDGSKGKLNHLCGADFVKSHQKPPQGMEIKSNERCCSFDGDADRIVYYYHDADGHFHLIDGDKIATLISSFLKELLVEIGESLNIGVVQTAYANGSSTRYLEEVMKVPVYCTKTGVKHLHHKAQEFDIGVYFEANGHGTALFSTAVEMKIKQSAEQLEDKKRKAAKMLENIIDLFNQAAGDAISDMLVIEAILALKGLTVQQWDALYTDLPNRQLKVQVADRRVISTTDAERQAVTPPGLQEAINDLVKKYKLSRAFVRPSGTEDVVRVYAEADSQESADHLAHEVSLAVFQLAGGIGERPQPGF
Sequence of UniProt Q9Y244 (Q9Y244 whole entry, looked up): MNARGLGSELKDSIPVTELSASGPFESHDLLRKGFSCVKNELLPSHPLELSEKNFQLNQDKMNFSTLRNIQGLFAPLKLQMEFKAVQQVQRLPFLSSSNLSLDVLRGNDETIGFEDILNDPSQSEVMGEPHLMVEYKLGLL
Sequence of UniProt Q10713 (Q10713 whole entry, looked up): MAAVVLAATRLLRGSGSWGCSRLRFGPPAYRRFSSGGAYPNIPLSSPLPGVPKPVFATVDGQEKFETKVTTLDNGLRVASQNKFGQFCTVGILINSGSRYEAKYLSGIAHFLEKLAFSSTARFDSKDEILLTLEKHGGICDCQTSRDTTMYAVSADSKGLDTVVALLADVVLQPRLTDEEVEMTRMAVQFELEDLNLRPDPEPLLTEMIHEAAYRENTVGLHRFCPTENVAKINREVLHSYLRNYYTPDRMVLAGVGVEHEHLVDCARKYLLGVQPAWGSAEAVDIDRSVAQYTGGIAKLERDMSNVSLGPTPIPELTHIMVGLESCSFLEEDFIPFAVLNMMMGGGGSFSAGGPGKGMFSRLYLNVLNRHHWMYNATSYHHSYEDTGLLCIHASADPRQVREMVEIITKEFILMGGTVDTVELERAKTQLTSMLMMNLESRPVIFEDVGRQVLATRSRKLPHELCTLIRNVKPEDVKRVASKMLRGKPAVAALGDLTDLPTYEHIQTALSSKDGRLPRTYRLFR
Sequence of UniProt P49585 (P49585 whole entry, looked up): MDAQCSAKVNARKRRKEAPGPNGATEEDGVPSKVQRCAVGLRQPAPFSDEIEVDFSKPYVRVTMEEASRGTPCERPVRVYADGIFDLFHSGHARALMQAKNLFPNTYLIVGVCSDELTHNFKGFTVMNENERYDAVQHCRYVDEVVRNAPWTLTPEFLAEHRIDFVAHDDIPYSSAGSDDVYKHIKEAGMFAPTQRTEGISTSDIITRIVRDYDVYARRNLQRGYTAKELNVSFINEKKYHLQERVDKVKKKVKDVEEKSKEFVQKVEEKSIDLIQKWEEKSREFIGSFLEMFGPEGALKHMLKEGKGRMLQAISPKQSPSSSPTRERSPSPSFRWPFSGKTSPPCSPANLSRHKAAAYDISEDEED

log2 fold change, inactive:
PHF5A (UniProt Q7RTV0) -0.034
PRKAR2A (UniProt P13861) 0.062
PRUNE1 (UniProt Q86TP1) 0.03
POMP (UniProt Q9Y244) 0.015
PPT2 isoform 3 (UniProt Q9UMR5) -0.001
PIP4P1 isoform 2 (UniProt Q86T03) -0.014
POLD1 (UniProt P28340) -0.016
PGGT1B (UniProt P53609) 0.006
PPP1R14A (UniProt Q96A00) 0.063
PRMT3 (UniProt O60678) 0.027
PEX11B (UniProt O96011) -0.001
PCYT1A (UniProt P49585) -0.001
PISD (UniProt Q9UG56) 0.089
PSMD5 (UniProt Q16401) -0.007
PRPF40A (UniProt O75400) 0.012
PDIK1L (UniProt Q8N165) -0.052
PMPCA (UniProt Q10713) 0.016
PDCD2L (UniProt Q9BRP1) 0.03
PSMC6 (UniProt P62333) 0.011
PRKAB1 (UniProt Q9Y478) -0.011
PDSS2 (UniProt Q86YH6) 0.012
POLA1 (UniProt P09884) -0.023
PGM3 isoform 4 (UniProt O95394) 0.103
